Source: PubChem (several laboratories)
GDH-TPI counter-1: GDH-TPI coupling enzyme inhibitors, primary screen, artefact control for M. tuberculosis FBA inhibitor project, biochemical, absorbance, full deck; GDH-TPI coupled enzyme counterscreen, NADH absorbance; inhibition, % at 4.8 µM; actives 1.2% (n = 360,000); in the data active = inhibition above about 30%;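 also: 0% = DMSO wells and 100% = wells lacking the enzyme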
Yp Topo-I inh: Yersinia pestis topoisomerase I inhibitors, primary screen, biochemical, cleavage product accumulation, plate reader, single point. actives 0.064% (n = 360,000). Y. pestis Topo-I cleavage product accumulation. DNA topoisomerase I (Yersinia pestis CO92). activity, % at 10 µM; in the data active = activity above about 50%, passing the limit was not always enough
PrP 5UTR inh: inhibition of PrP 5' UTR reporter expression; cell-based PrP 5' UTR mRNA reporter, plate reader; inhibition, % (test concentration not listed); actives 0.35% (n = 340,000); AID 488862, 2010; in the data active = inhibition above about 52%; also: 0 = median of the neutral control wells
PrPC TRFRET: inhibitors of human cell surface prion protein PrPC, primary screen, cell-based, TR-FRET; Major prion protein (Homo sapiens), P04156; TR-FRET read-out; inhibition, % at 13.8 µM; actives 0.43% (n = 370,000); AID 720596, 2013; in the data active = inhibition above about 24%; also: 0% = median of the test wells and 100% = reference compound wells
Mtb hypoxia rep: PubChem AID 1159583; M. tuberculosis hypoxia-regulated fluorescent reporter, fluorescence; fluorescence inhibition, % (no concentration beside the values); actives 0.1% (n = 300,000); in the data active = fluorescence inhibition mostly above about 23%, no sharp cut-off; inactive = mostly below about 17%
FBA Mtb inh: Mtb FBA enzyme inhibitors, primary screen, biochemical, fluorescence, strain H37Rv | Fructose-bisphosphate aldolase (Mycobacterium tuberculosis (strain ATCC 25618 / H37Rv)), … | purified M. tuberculosis FBA, fluorescence read-out | inhibition, % at 1 µM | actives 2.3% (n = 360,000);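 also: 0% = vehicle and 100% = reference inhibitor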
Target sequence (P9WQA3 whole entry, looked up): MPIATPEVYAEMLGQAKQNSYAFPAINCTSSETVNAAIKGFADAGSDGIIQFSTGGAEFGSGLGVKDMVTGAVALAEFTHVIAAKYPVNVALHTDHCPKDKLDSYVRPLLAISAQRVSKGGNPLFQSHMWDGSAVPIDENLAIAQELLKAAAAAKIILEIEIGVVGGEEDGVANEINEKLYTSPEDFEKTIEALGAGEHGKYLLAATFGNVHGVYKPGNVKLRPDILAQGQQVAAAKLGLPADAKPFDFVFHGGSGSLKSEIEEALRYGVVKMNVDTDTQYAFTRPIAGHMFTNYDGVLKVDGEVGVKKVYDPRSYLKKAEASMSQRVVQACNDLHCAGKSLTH
Mtb FBA inh conf: M. tuberculosis aldolase blockers, biochemical, fluorescence, strain H37Rv, confirmation | shares compounds with FBA Mtb inh | purified M. tuberculosis FBA, fluorescence read-out | inhibition, % at 1 µM | actives 78% (n = 5,600);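 also: 0% = vehicle wells and 100% = reference inhibitor wells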
GDH-TPI counter-2: GDH-TPI coupling enzyme inhibitors, artefact control for M. tuberculosis FBA inhibitor project, biochemical, fluorescence, high throughput; inhibition, % at 1 µM; GDH-TPI coupled enzyme counterscreen; AID 652141, 2013; shares compounds with FBA Mtb inh; actives 81% (n = 5,600); in the data active = inhibition above about 10%
The depositor's hits bear a star; x = no result shown; + = active, no number. Shown are actives, neighbours in structure and some others; about 3.8% of the full set was active somewhere. Rule as the data show it, unless noted: active = inhibition above about 27%; inactive = the rest.

SMILES	GDH-TPI counter-1	Yp Topo-I inh	PrP 5UTR inh	PrPC TRFRET	Mtb hypoxia rep	FBA Mtb inh	Mtb FBA inh conf	GDH-TPI counter-2
COc1ccc(-c2oc3c(CC=C(C)C)c(OC4OC(CO)C(O)C(O)C4O)cc(O)c3c(=O)c2OC2OC(C)C(O)C(O)C2O)cc1 (stereo unspecified)	x	x	x	x	1	x	x	x
O=C(NN=Cc1ccc(Cl)cc1Cl)c1n[nH]c2c1CCCC2	x	x	x	x	-8	x	x	x
O=c1[nH]c2cc3c(cc2cc1CN(Cc1nnnn1CC1CCCO1)C1CCCCC1)OCO3 (stereo unspecified)	7	2	-21	-1	x	57*	+	+
CC(Oc1cc2oc(=O)c3c(c2cc1Cl)CCC3)C(=O)NC1CC(C)(C)NC(C)(C)C1 (stereo unspecified)	16	-9	-12	0	2	5	x	x
CN1CCN(C(=O)CSc2nc(-c3cccs3)ccc2C#N)CC1	28	0	-30	-7	x	50*	+	+
CCCCc1cc(=O)oc2cc(C)cc(OC(C)C(=O)NCC3CCC(C(=O)O)CC3)c12 (stereo unspecified)	7	-4	-16	-4	x	79*	1	-5
C=CCNC(=O)/C(=C\c1ccco1)NC(=O)c1ccco1	14	-3	-29	-6	6	59*	81*	72*
COc1ccc(-c2cc(=O)c3ccc(O)cc3o2)cc1OC	25	-1	x	-12	x	54*	6	4
Nc1nonc1-n1nnc(C(=O)NN=Cc2ccccc2)c1CSc1ccc(Cl)cc1	x	x	x	x	10	x	x	x
O=C(COC(=O)Cn1cnc2ccccc21)NCCc1ccc(Cl)cc1	-3	5	-22	-5	-9	56*	46*	36*
CCOC(=O)c1cc2c(=O)n3cccc(C)c3nc2n(CC2CCCO2)c1=NC(C)=O (stereo unspecified)	6	4	-23	7	5	79*	90*	68*
OCCNc1c2ccccc2nc2ccccc12	-4	-17	-33	-8	-4	60*	62*	34*
O=C(NCC1CCCO1)c1cc2c(=O)[nH]c3ccccc3c2s1 (stereo unspecified)	-2	-1	-41	1	11	35*	53*	55*
COc1ccc(CCNC(=O)c2cc3c(=O)n4cccc(C)c4nc3n(CCCN3CCOCC3)c2=N)cc1	-6	16	-16	-20	x	18	x	x
COC(=O)c1cc(=O)nc2sc(-c3cccs3)nn12	29	-10	-21	-11	11	35*	6	0
COc1ccccc1C(=O)ON=C(c1ccccc1)c1ccncc1	x	x	x	x	13	x	x	x
CC(=O)Nc1ccc(SCCN2CCC(O)CCC2=O)cc1 (stereo unspecified)	x	x	x	x	12	x	x	x
CC1CCN(CC(CS(=O)(=O)c2ccc([N+](=O)[O-])cc2)N2CCC(C)CC2)CC1 (stereo unspecified)	10	3	-8	-16	19	55*	74*	60*
Cc1cc(OC(C)C(=O)NCC2CCC(C(=O)O)CC2)c2c(C)c(C)c(=O)oc2c1 (stereo unspecified)	10	1	-29	-1	x	9	x	x
C=CCC(CC(=O)NCCO)C(=O)NCCOC(=O)C(CC=C)CC(=O)OC(C)(C)C (stereo unspecified)	x	x	x	x	7	x	x	x
CC(C)c1cc(C(=O)NN=Cc2c[nH]c3ccccc23)n[nH]1	x	x	x	x	6	x	x	x
COc1ccc(C=NNc2cc(C)nc(NS(=O)(=O)c3ccc(C)cc3)n2)cc1	x	x	x	x	-9	x	x	x
COc1cc(NC(=O)CSc2nc3ccccc3cc2C)c(C(=O)O)cc1OC	14	3	-15	10	-15	9	x	x
Cc1cccn2c(=O)c3cc(C(=O)NCc4ccco4)c(=N)n(C4CCCC4)c3nc12	13	10	-24	-12	15	90*	78*	63*
C=CCn1c(-c2cccs2)nc2ccccc21	17	-1	-14	3	x	63*	150*	141*
SMILES	GDH-TPI counter-1	Yp Topo-I inh	PrP 5UTR inh	PrPC TRFRET	Mtb hypoxia rep	FBA Mtb inh	Mtb FBA inh conf	GDH-TPI counter-2
CCc1nc(C(N)=O)c2[nH]c(=O)n(-c3ccccc3F)c2n1	8	5	-12	-1	2	105*	91*	74*
COc1ccccc1Oc1nc(-c2ccccc2)cc(C)c1S(C)(=O)=O	21	-12	5	10	x	64*	37*	43*
O=C(O)c1nn(-c2ccccc2C(F)(F)F)cc1O	-5	7	-27	9	15	1	x	x
CCOC(=O)C1CCN(C(=O)c2cc3c(s2)-c2ccccc2OC3)CC1	26	24	-9	16	x	85*	3	-3
CCC(C)NCC(=O)Nc1ccc(-c2nc3cc(NC(=O)CNC(C)CC)ccc3o2)cc1 (stereo unspecified)	21	9	-22	-5	x	99*	148*	110*
Cc1noc(C)c1NC(=O)Nc1ccc2c(c1)C(=O)N(C(C)CO)CC(C)C(CN(C)S(=O)(=O)c1ccc(F)cc1)O2 (stereo unspecified)	x	x	x	x	7	x	x	x
CCCC(=O)Nc1ccc2oc(-c3cncc(Br)c3)nc2c1	0	0	x	3	7	40*	172*	132*
O=C(CCN1CCN(C(c2ccccc2)c2ccccc2)CC1)NN=Cc1ccc(O)cc1	x	x	x	x	9	x	x	x
O=C(CSc1cn[nH]n1)Nc1ccc(O)c(C(=O)O)c1	-7	3	-20	3	4	31*	2	2
CCc1cc(=O)oc2cc(C)cc(OCC(=O)NCC(O)c3ccccc3)c12 (stereo unspecified)	3	8	-4	-6	2	56*	198*	168*
O=C(Nc1cccc2ncccc12)c1cccc(F)c1	2	-3	1	-6	-10	1	x	x
O=C(NN=Cc1cccnc1)C(O)(c1ccccc1)c1ccccc1	x	x	x	x	20	x	x	x
O=C(NNC(=O)c1ccc2ccccc2c1)Nc1ccc(F)cc1	2	-1	-7	-4	-11	-2	x	x
CN(C)c1ccc2c(O)cc(=O)n(C)c2c1	18	-3	-27	-5	6	37*	29*	25*
COc1ncccc1-c1cnc2cccnn12	7	6	x	-8	x	92*	117*	100*
